Results on 7 compounds are retold here after PubChem BioAssay (Tox21).

Each structure is given as a SMILES string. Unmarked numbers belong to inactive results. Results filed as inconclusive are left out. Calls of active or inactive are those of the source. Unless noted, calls come from the whole dose curve; as a rule, active = well fitted curve in the direction sought with a large enough effect in the repeat runs; inconclusive = weak or mixed curves; inactive = no such curve, though single readings can be large; an effect the other way counts as inactive or inconclusive.

Test [1] is described as follows: qHTS assay to identify small molecule agonists of the constitutive androstane receptor (CAR) signaling pathway - cell viability counter screen (AID 1224836). Note: nearly all actives have a fitted effect of over 45% in size. A digest of the protocol:
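23 h treatment, 37 C, 5% CO2. Cell line: HepG2 stably expressing hCAR with a CYP2B6-2.2kb construct. Co-treatment: PK11195, 0.75 uM final. Read-out: CellTiter-Fluor fluorescence intensity.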
For orientation: qHTS replaces the single test concentration by a dilution series.

Test [2] can be described thus: qHTS assay to identify small molecule antagonists of the constitutive androstane receptor (CAR) signaling pathway - cell viability counter screen (AID 1224837). Note: nearly all actives have a fitted effect of over 45% in size. The method, boiled down:
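Multiplexed cytotoxicity read-out for the CAR antagonist screen: double-stable HepG2-CYP2B6-hCAR cells co-treated with 50 nM CITCO (final) and compound over 15 concentrations, incubated 23 hr, then assessed by CellTiter-Fluor fluorescence.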

For test [3], the target named is Nuclear receptor subfamily 1 group I member 3 (Homo sapiens) (UniProt Q14994). Briefly: qHTS assay to identify small molecule antagonists of the constitutive androstane receptor (CAR) signaling pathway (AID 1224838). Note: nearly all actives have a fitted effect of over 40% in size. A digest of the protocol: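 Compounds were titrated across 15 concentrations onto HepG2 cells double-stably expressing hCAR and a CYP2B6-2.2kb reporter, together with 50 nM CITCO (final). After 24 h at 37 C, luciferase activity was measured by luminescence.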

The target is the same in test [4]. Briefly: qHTS assay to identify small molecule agonists of the constitutive androstane receptor (CAR) signaling pathway (AID 1224839). Note: nearly all actives have a fitted effect of over 15% in size. Note: potency is the fitted concentration of half-maximal effect. A digest of the protocol: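 Compounds tested at 15 concentrations on HepG2 cells stably harbouring hCAR and CYP2B6-2.2kb reporter constructs, co-treated with PK11195 (0.75 uM final), 24 h at 37 C; luminescent reporter signal quantified.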

Test [5] can be described thus: qHTS assay to identify small molecule antagonists of the estrogen related receptor signaling pathway with the pleiotropic PPARgamma coactivator (PGC) from Tox21 10K library - cell viability counter screen (AID 1224840; active = well fitted cell-killing curve with a large enough effect in the repeat runs, not every such curve was filed as active; note: nearly all actives have a fitted effect of over 40% in size). A digest of the protocol: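 Step one, plate 2,000 PGC/ERR cells per well; step two, incubate 6 h at 37 C/5% CO2; step three, pin-transfer compounds; step four, incubate 17.5 h; step five, add CellTiter-Fluor and read fluorescence after 30 min.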

Test [6] in a line: qHTS assay to identify small molecule antagonists of the estrogen related receptor signaling pathway with the pleiotropic PPARgamma coactivator (PGC) from Tox21 10K library (AID 1224841; call rule not given here; note: actives are mostly falling curves and most rising ones were filed inactive; nearly all actives have a fitted effect of over 50% in size). The method, boiled down:
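Antagonism in this quantitative HTS is taken from loss of luciferase signal in PGC/ERR cells. Cells (2,000/well) are treated with compounds in DMSO after a 6 h settling period and read by One-Glo luminescence after 18 h.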

A short description of test [7]: qHTS assay to identify small molecule agonists of the estrogen related receptor signaling pathway with the pleiotropic PPARgamma coactivator (PGC) from Tox21 10K library (AID 1224842). Note: nearly all actives have a fitted effect of over 15% in size. The method, boiled down: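 PGC/ERR reporter cells (NTP line) were seeded 2,000 per well, rested 6 h at 37 C/5% CO2, then pin-dosed with compounds in DMSO for 18 h at 37 C; luciferase read by One-Glo luminescence after 30 min at room temperature.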

Test [8] concerns the target Thyrotropin receptor (Homo sapiens) (UniProt P16473). The test can be described thus: qHTS assay to identify small molecule agonists of the thyroid stimulating hormone receptor (TSHR) signaling pathway (AID 1224843; calls by dose curve; note: nearly all actives have a fitted effect of over 45% in size). A digest of the protocol: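 TSHR-expressing HEK293 cells (800 per well) were exposed to compounds for 30 min at room temperature. cAMP was then detected by HTRF competition with cAMP-d2 and anti-cAMP cryptate, read after 1 h at room temperature. Fifteen concentrations, triplicate.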

Test [9] is described as follows: qHTS assay to identify small molecule agonists of the hypoxia (HIF-1) signaling pathway - cell viability counter screen (AID 1224844; calls by dose curve; note: nearly all actives have a fitted effect of over 50% in size; note: potency is the fitted concentration of half-maximal effect). A digest of the protocol: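 Tox21 10K compounds were added to HRE-bla ME-180 cells (0.5% dialyzed FBS) and incubated 17 hrs at 37C; ATP-based CellTiter-Glo luminescence then reported cell viability in the same wells.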
Test [10] is described as follows: qHTS assay to identify small molecule agonists of H2AX (AID 1224845; active = well fitted activation curve with a large enough effect in the signal ratio in the repeat runs, not every such curve was filed as active; the % refers to the signal ratio). A digest of the protocol:
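Wild-type CHO-K1 cells plated overnight, then exposed 3 hr at 37C to compounds at 15 concentrations (0.76% DMSO). Lysed, then HTRF anti-pH2AX(S139)-cryptate/anti-H2AX-d2 detection after 24 hr at room temperature; emissions 665 and 620 nm.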

Test [11] is described as follows: qHTS assay to identify small molecule agonists of the hypoxia (HIF-1) signaling pathway (AID 1224846; active = well fitted activation curve with a large enough effect in the signal ratio in the repeat runs, not every such curve was filed as active; the % refers to the signal ratio). The method, boiled down:
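Steps: seed ME-180 HRE-bla cells (2,000/well, 0.5% dialyzed FBS); incubate 5 hrs at 37C; pin-transfer compounds or DMSO; incubate 17 hrs; add LiveBLAzer B/G substrate CCF4-AM; measure reporter activation by FRET.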

Test [12] can be described thus: qHTS assay to identify small molecule agonists of H2AX - cell viability counter screen (AID 1224847; calls by dose curve; note: top concentration of the series differs between compounds; nearly all actives have a fitted effect of over 30% in size). The method, boiled down: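 Compounds tested at 15 concentrations were incubated 3 hr at 37C with wild-type CHO-K1 cells; cellular ATP-based luminescence (CellTiter-Glo) indicated viability.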
Test [13] in a line: qHTS assay to identify small molecule antagonists of the estrogen related receptor (ERR) signaling pathway from Tox21 library (AID 1224848). Note: nearly all actives have a fitted effect of over 50% in size. The method, boiled down:
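Cells: ERR line, 2,000/well; 6 h preincubation 37 C/5% CO2. Cpd in DMSO via pin tool; 18 h, 37 C. ONE-Glo, 30 min RT, luminescence.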

The nature of test [14]: qHTS assay to identify small molecule agonists of the estrogen related receptor (ERR) signaling pathway from Tox21 library (AID 1224849; calls by dose curve; note: nearly all actives have a fitted effect of over 15% in size). The following applies: ERR reporter cell line, ONE-Glo luciferase, 18 h; at 92.4 µM (top of the series) unless noted. The method, boiled down: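 Agonist signal is luciferase luminescence from an ERR reporter cell line treated 18 h at 37 C with DMSO-dissolved compounds, read 30 min after ONE-Glo addition at room temperature.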

A short description of test [15]: qHTS RealTime-Glo MT Cell Viability Assay in HepG2 cells - 24 hour (AID 1224867). Note: nearly all actives have a fitted effect of over 50% in size. The method, boiled down:
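HepG2 suspension premixed with RealTime-Glo reagents is plated at 600 cells per well and left 5 h at 37 C/5% CO2. Compounds in DMSO then go in, and bioluminescence reflecting viable cell number is recorded over 40 h.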

Test [16] can be described thus: A CellTox Green Cytotoxicity Assay to monitor cytotoxicity in HEK293 cells - 0 hour (AID 1224869). Note: nearly all actives have a fitted effect of over 50% in size. The method, boiled down:
(§1)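 Cytotoxicity was tracked continuously in HEK293 cells by a DNA-binding dye excluded from viable cells. Compounds were transferred in DMSO 5 h after seeding; fluorescence was recorded at intervals up to 40 h.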

The nature of test [17]: A CellTox Green Cytotoxicity Assay to monitor cytotoxicity in HEK293 cells - 40 hour (AID 1224871). Note: nearly all actives have a fitted effect of over 45% in size. A digest of the protocol:
as §1

Test [18] is described as follows: qHTS RealTime-Glo MT Cell Viability Assay in HEK293 cells - 16 hour (AID 1224872). A digest of the protocol:
(§2)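 Reads taken at 0, 8, 16, 24, 32 and 40 h from the same wells. HEK293 cells (600/well) carried RealTime-Glo reagents from seeding, with compound added after a 5 h settle at 37 C.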

Test [19] is described as follows: qHTS RealTime-Glo MT Cell Viability Assay in HepG2 cells - 40 hour (AID 1224870). Note: nearly all actives have a fitted effect of over 50% in size. A digest of the protocol: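 HepG2 cells mixed with RealTime-Glo MT reagents (NanoLuc plus cell-permeant prosubstrate) were seeded at 600 cells/well, incubated 5 h at 37 C/5% CO2, then pinned with compounds in DMSO; nonlytic luminescence tracked viability during 40 h treatment.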
A short description of test [20]: qHTS RealTime-Glo MT Cell Viability Assay in HEK293 cells - 32 hour (AID 1224868). A digest of the protocol:
as §2
% is set by controls: 0 for no effect and ±100 for the full control effect.

Chain of Nuclear receptor subfamily 1 group I member 3 (Homo sapiens) (Q14994 whole entry, looked up): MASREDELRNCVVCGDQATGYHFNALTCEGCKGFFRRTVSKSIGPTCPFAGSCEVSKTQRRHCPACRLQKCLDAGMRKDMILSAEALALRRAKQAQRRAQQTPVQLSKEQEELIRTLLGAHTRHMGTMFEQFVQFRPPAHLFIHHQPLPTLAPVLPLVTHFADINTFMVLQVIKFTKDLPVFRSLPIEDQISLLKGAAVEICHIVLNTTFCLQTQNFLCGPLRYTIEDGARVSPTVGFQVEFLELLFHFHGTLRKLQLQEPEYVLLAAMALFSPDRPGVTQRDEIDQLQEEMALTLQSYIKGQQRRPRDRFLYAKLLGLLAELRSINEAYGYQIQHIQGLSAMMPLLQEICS
Chain of Thyrotropin receptor (Homo sapiens) (P16473 whole entry, looked up): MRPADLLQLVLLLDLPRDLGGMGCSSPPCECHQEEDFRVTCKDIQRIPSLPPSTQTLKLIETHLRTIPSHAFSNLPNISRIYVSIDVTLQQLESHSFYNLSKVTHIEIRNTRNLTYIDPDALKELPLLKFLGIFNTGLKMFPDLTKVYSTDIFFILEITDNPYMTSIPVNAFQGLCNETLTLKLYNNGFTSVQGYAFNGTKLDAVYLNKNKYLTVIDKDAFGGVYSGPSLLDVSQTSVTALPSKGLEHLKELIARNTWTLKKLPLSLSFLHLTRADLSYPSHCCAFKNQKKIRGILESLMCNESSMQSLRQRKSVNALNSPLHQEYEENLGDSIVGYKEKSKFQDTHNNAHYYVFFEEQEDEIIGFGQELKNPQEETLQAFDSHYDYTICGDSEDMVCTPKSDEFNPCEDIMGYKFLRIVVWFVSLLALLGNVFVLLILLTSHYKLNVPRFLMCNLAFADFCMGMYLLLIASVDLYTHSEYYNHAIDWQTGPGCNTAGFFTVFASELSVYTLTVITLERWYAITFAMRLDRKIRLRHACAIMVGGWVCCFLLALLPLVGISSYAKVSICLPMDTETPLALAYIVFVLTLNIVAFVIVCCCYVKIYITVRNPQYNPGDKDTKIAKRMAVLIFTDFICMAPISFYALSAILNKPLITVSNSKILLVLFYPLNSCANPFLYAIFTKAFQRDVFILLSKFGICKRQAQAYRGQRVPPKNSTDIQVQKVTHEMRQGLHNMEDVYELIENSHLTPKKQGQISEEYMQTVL

As to `CC(C)CCOCCC(C)C`, the Potency result in [1], in test [2], in test [3], in test [4], in [5] and in test [6] was “inactive” in each case. The Potency entry in test [7], in test [8], in test [9], in test [10], in test [12] and in test [13] was “inactive” each time. Further, the Potency entry in test [15], in [16], in test [17] and in [18] was “inactive” throughout. Moreover, the result in test [11] was inactive. Further, in test [14], the activity change, positive = activation was -1.03%.
With `Oc1ccc(-c2ccc(O)cc2)cc1`, the Potency entry in test [1], in test [2], in test [3], in test [5], in [6] and in [7] was “inactive” in each case. Also, the Potency result in test [8], in test [15], in test [16], in test [19] and in test [17] was “inactive” throughout. Also, the values for the Potency in test [4] and in [9] were 17.3 µM (active) and 49.3 µM (active), respectively. Also, in test [14], the activity change, positive = activation was -24.2%.
Turning to `ClC/C=C\CCl`, the Potency result in [1], in [2], in test [3], in [4], in test [5] and in [6] was “inactive” each time. Moreover, the Potency entry in [7], in [8], in [9], in test [12], in test [13] and in test [15] was “inactive” each time. For the same compound, the Potency entry in test [20], in test [16], in [19], in [17] and in [18] was “inactive” in each case. For the same compound, in test [11], the compound was called inactive. In test [14], the activity change, positive = activation was -4.37%.
Regarding `CCCCOC(=O)C(C)CC` (stereo not given), the Potency entry in [1], in [2], in test [3], in test [4], in test [5] and in test [6] was “inactive” in each case. Moreover, the Potency entry in [7], in [8], in test [9], in test [10], in test [12] and in test [13] was “inactive” throughout. The Potency entry in test [15], in [20], in test [16], in test [19], in [17] and in [18] was “inactive” each time. For the same compound, the outcome in test [11] was inactive. Moreover, in test [14], the activity change, positive = activation was 6.06%.
With `CCN1CCN(c2cc(-c3ccc(F)cc3)c3c(n2)CCCCCC3)CC1`, the results for the viability change, negative = cytotoxic in [1] and in [5] were 4.47% [at 19 µM] and 18% [at 19 µM], respectively. The activity change, negative = cytotoxicity in test [2] was 3.17% [at 19 µM]; in [9], 0.919% [at 15.8 µM]; in [12], -6.38% [at 31.6 µM]; in test [18] it was 2.72% [at 15.8 µM]. Further, the figures for the activity, negative = inhibition in test [3], in test [6] and in test [13] were 16.5% [at 19 µM], 3.89% [at 19 µM] and -10.2% [at 19 µM], respectively. Further, the activation in test [4] is -1.24% [at 19 µM]; in test [7], -0.232% [at 19 µM]; in test [8], -12.2% [at 19 µM]; in test [11], 1.71% [at 15.8 µM]. Also, the activation (H2AX phosphorylation) in test [10] was 3.44% [at 31.6 µM]. In test [14], the activity change, positive = activation was -5.69% [at 19 µM]. Besides, the cytotoxicity in test [16] is -14.4% [at 15.8 µM]. Further, the activity change, negative = cytotoxic in [19] was -8.41% [at 15.8 µM]. Also, the cytotoxicity increase in test [17] was 9.69% [at 15.8 µM].
For the compound `CCCCOCC`, the Potency entry in [1], in test [2], in [3], in test [4], in test [5] and in [6] was “inactive” each time. Further, the Potency result in test [7], in test [8], in [12], in test [13], in [15] and in test [16] was “inactive” in each case. Besides, the Potency entry in [19] and in test [17] was “inactive” throughout. Moreover, the compound was called inactive in test [11]. The activity change, positive = activation in test [14] is -0.464%.
Take `Cc1ccc(O)cn1`: the Potency entry in [1], in test [2], in test [3], in [4], in [5] and in test [6] was “inactive” each time. Besides, the Potency result in test [7], in test [8], in test [9], in [10], in test [12] and in [13] was “inactive” each time. For the same compound, the Potency entry in test [15], in [20], in [16], in test [19], in test [17] and in test [18] was “inactive” in each case. The result in [11] was inactive. Further, in [14], the activity change, positive = activation was 9.23%.
